These results are taken from PubChem BioAssay AID463173 (ICCB-Longwood Screening Facility, Harvard Medical School, 2010).

Hit rate of the full screen: of about 52,000 compounds, about 1,700 (3.3%) were called active. No stated cut-off is given here; in the data, active means survival mostly below about 52% (no sharp cut-off); inactive means mostly above about 56%. For the sample, actives were picked, then their nearest neighbours and some compounds at random.

This assay relates to Wild type. Nature of the assay: growth inhibition of S. aureus wild type versus tarO mutant, primary screen, teichoic acid synthesis inhibitors, RN4220, OD600 (AID 463173). Particulars: S. aureus RN4220 wild type/DeltatarO growth, OD600, 18 h, active compounds read low, screened at 18.75 µg/mL (by protocol).
In the case of `FC(F)(F)c1cc(-c2ccccc2)nc2cc(-c3ccccc3)nn12`, the survival was 75% (inactive).
Consider `Cc1ccc(C)c(N2CCN(c3nc4ccccc4c4nc(-c5cccnc5)nn34)CC2)c1`, for which the survival was 82% (inactive).
Under `COc1cc(-c2ccno2)ccc1S(=O)(=O)N1CCN(c2ccccc2)CC1` stands 71% (inactive); under `CCOc1cc(CNC(=O)C(NS(=O)(=O)c2cccs2)C(C)C)cc(OCC)c1OCC` (configuration not stated), 65% (inactive); under `COc1ccc(CNC(=O)c2ccc3nc(CCc4ccccc4)oc3c2)c(OC)c1`, 131% (inactive).
Regarding `CCCn1c(-c2cccc(Br)c2)nc2ccccc21`, the survival was 3% (active).
For `COc1ccc(CNC(=O)CCc2c(C)c3cc4c(C)coc4c(C)c3oc2=O)cc1OC` the value was 82% (inactive); for `Cc1cc(=O)n(Cc2cccc(Cl)c2)c2c1c(C)nn2C`, 66% (inactive).
Consider `Cc1ccc(COc2ccc3oc(-c4ccccc4)c(C(=O)O)c3c2)cc1`, for which the survival was 54% (inactive).
With `Cc1cc(Br)ccc1NC(=O)CN1C(=O)c2cccnc2Sc2ccccc21`, the survival was 85% (inactive).
Consider `COC(=O)c1c(NC(=O)C(C)Oc2ccc(Cl)cc2Cl)sc2c1CCCC2` (configuration not stated), for which the survival is 57% (inactive).
With `Cc1ccc(CNC(=O)Cn2ncc3c([nH]c4ccc(C)cc43)c2=O)cc1`, the survival is 79% (inactive).
Take `COc1ccccc1N1CCN(c2ncnc3c2nnn3C)CC1`: the survival was 129% (inactive).
With `COc1cccc(C2C=C(c3ccccc3)Nc3c(C(=O)Nc4ccccc4)cnn32)c1OC` (configuration not stated), the survival was 64% (inactive).
As for `COc1ccc(Nc2nc(N)nc(CSc3nc4cc(OC)ccc4s3)n2)cc1`, the survival is 8% (active).
Under `Cc1cc(C)c(OCC(=O)Nc2cccc(-c3nc4ncccc4o3)c2)c(Br)c1` stands 4% (active); under `COc1ccc(C2=NS(=O)(=O)N(C)C(C(=O)Nc3cc(C)ccc3O)=C2)cc1OC`, 69% (inactive); under `CCOc1ccc(N2CC(c3nc4ccccc4n3CCC3CCCCC3)CC2=O)cc1` (configuration not stated), 29% (inactive).
Under `CCCCn1c(=O)c2oc3ccccc3c2n(Cc2ccc(OC)cc2)c1=O` stands 115% (inactive); under `COc1cccc(C(=O)N2c3cc(C)ccc3C(C)(c3ccccc3)CC2(C)C)c1` (configuration not stated), 1% (active); under `CCOc1ccc(CCNC(=O)CS(=O)(=O)Cc2nc(-c3cccc(Cl)c3)oc2C)cc1`, 82% (inactive).
In the case of `Cc1cccn2c(=O)c(C(=O)N3CCN(c4ccccc4)CC3)cnc12`, the survival was 22% (inactive).
`Cc1nn(S(=O)(=O)c2ccc(F)cc2)c(C)c1S(=O)(=O)N1CCCCC1`: the survival was 71% (inactive).
Under `CCc1ccc(CNC(=O)c2cc3c(s2)-c2ccccc2OC3)cc1` stands 95% (inactive); under `O=C(c1cccs1)c1cn(CCOc2ccccc2F)c2ccccc12`, 75% (inactive).
Regarding `COc1ccc2cc(CNc3ccc(C)cc3)c(=O)n(CC(=O)Nc3ccc(C)cc3Cl)c2c1`, the survival is 74% (inactive).
For `CC1(C)O[C@H]2[C@@H](O1)[C@@H](C(=O)Nc1ccc(F)c(F)c1)O[C@@H]1OC(C)(C)O[C@@H]12` the value was 106% (inactive).
For `COc1cccc(-c2nnc(SCC(=O)N3c4ccccc4Sc4ccccc43)o2)c1` the value was 11% (active); for `Cc1ccc(C2=NN(CC(=O)NCCC(C)C)C(=O)CC2)cc1`, 10% (active).
For the molecule `CC(C)c1ccccc1NC(=O)CC(C)(C)C`, the survival was 121% (inactive).
Under `CCc1cccc(NC(=O)Cn2c(=O)n(CCc3ccc(OC)c(OC)c3)c(=O)c3ccccc32)c1` stands 124% (inactive); under `COc1ccccc1-c1c(C)nn2c(N3CCN(c4ccc(F)cc4)CC3)cc(C)nc12`, 88% (inactive); under `Cc1ccn2c(Nc3ccccc3C)c(-c3ccncc3)nc2c1`, 80% (inactive).
Consider `Cc1cc(-c2ccc(S(=O)(=O)N3CCN(c4ccc(Cl)cc4)CC3)s2)on1`, for which the survival was 136% (inactive).
Consider `CC(=O)c1cccc(NC(=O)C2CCN(S(=O)(=O)c3ccc4c(c3)oc(=O)n4C)CC2)c1`, for which the survival was 90% (inactive).
`COc1ccc(-c2cc(C(=O)Oc3cccc(C)c3)c3ccccc3n2)cc1`: the survival is 3% (active).
For `CC1=C(C(=O)Nc2cccc(C(F)(F)F)c2)C2(CCN(C(C)C)CC2)OC1=O`, the survival was 91% (inactive).
Consider `CCOc1ccc(NC(=O)CSc2nnc3scc(-c4ccccc4)n23)cc1`, for which the survival is 48% (inactive).
As for `CCc1ccc(-n2c(Cc3ccccc3)nnc2SCc2nc(-c3cccs3)no2)cc1`, the survival is 99% (inactive).
Under `Cc1ccccc1Nc1c(-c2ccc(Br)o2)nc2ccc(Cl)cn12` stands 10% (active); under `COc1ccc(C(C)NC(=O)CN(c2cc(OC)ccc2OC)S(=O)(=O)c2ccccc2)cc1` (configuration not stated), 76% (inactive).
Take `Oc1c(C(c2ccccc2)N2CCN(Cc3ccccc3)CC2)sc2nc(-c3ccco3)nn12` (configuration not stated): the survival is 10% (active).
Regarding `CCn1c(C(=O)NCc2ccc(C)cc2)cc2sc(Cl)cc21`, the survival was 78% (inactive).
For `CCN1CCN(CC2CCCCC2)CC1`, the survival was 102% (inactive).
Under `CCCCOc1ccc(C2=NC(c3ccncc3)=Nc3ccc(OCC)cc3N2)cc1` stands 90% (inactive).
For `COc1ccc(CC(=O)Nc2sc3c(c2C(=O)Nc2ccc(C)cc2)CCCCC3)cc1` the value was 136% (inactive).
For the molecule `Cc1ccc(N(O)C(=O)Nc2ccccc2)cc1`, the survival was 119% (inactive).
For `CS(=O)(=O)c1cccc(S(=O)(=O)c2cccc(S(C)(=O)=O)c2)c1` the value was 86% (inactive); for `COc1ccc(N2CCN(C(=O)CSc3n[nH]c(-c4ccccc4)n3)CC2)cc1`, 72% (inactive).
In the case of `CCCc1nnc(NC(=O)Cc2coc3ccc(C(C)C)cc23)s1`, the survival is 99% (inactive).
As to `CC1CCN(S(=O)(=O)c2ccc3c(c2)N(C)C(=O)CC(=O)N3C)CC1`, the survival was 74% (inactive).
For `CCOc1ccccc1N(CC)C(=O)Nc1cn(C)c(=O)c2ccccc12`, the survival is 78% (inactive).
On to `COc1cc(OC)c(OC)cc1CN1CCc2nc(N3CCN(c4ccccc4F)CC3)ncc2C1`, for which the survival is 64% (inactive).
With `Cc1nc2nc(NC(=O)CC(C)C)[nH]n2c(=O)c1Cc1ccccc1`, the survival is 110% (inactive).
`Cc1cccc(-c2nc3c4ccccc4nc(NCc4ccccc4Cl)n3n2)c1`: the survival was 163% (inactive).
With `COc1cc(NC(=O)C(CCS(C)(=O)=O)N2Cc3ccccc3C2=O)cc(OC)c1OC` (configuration not stated), the survival is 14% (active).
For the molecule `CCc1ccc(-n2nc3ccc(NC(=O)COc4ccc(OC)cc4)cc3n2)cc1`, the survival is 95% (inactive).
With `CC(=O)c1cccc(Nc2c3c(nc4nc(-c5cccs5)nn24)CCCC3)c1`, the survival was 76% (inactive).
Regarding `CCCCC1CCC(C(=O)N2CC(=O)Nc3ccc(Cl)cc3C2c2ccc(F)cc2)CC1` (configuration not stated), the survival was 71% (inactive).
Consider `Cc1ccc(Nc2ncccc2C(=O)NC2CCCCC2)cc1`, for which the survival is 110% (inactive).
As to `Clc1ccc(CCNc2nc3ccccc3c3nc(-c4ccccc4)nn23)cc1`, the survival was 38% (inactive).
With `CCOC(=O)c1cccc(NC(=O)CCc2c(C)nn(-c3ccc(N4CCCCC4)nn3)c2C)c1`, the survival is 95% (inactive).
